Compounds with a hit are over-represented: about 3.2% of the library has one in this group of screens.
CHT block – inhibitors of human choline transporter CHT; CHT-expressing cells, membrane potential dye, choline response; hits give low values; B-score at 10 µM; hit rate 0.86% among 310,000; AID 488975, 2010;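 active = B-score over 3 SD under the library average, and starting fluorescence ratio not unusually high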;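 also: choline stimulus applied at its EC90 after an EC20 pre-addition; B-score computed on integrated fluorescence ratio after choline addition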
CHT PAM – CHT positive allosteric modulators, primary screen, cell-based, membrane potential dye, choline EC20 | hit rate 0.49% among 310,000 | High affinity choline transporter 1 (Homo sapiens), Q9GZV3 | CHT-expressing cells; hits give high values; LV-AA mutant CHT in HEK293 cells | B-score at 10 µM;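 active = initial fluorescence not abnormally high and integrated response B-score, plate-corrected, over 3 SD above library mean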
TMEM16A inh – TMEM16A chloride channel inhibitors, primary screen, cell-based, HTS; AID 588511, 2011; HEK293 TMEM16A/YFP iodide influx fluorescence, ionomycin; normalized B-score (activity score, 25-100; higher = stronger inhibition) at 10 µM; hit rate 1.2% among 310,000;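 active = ratio plate-corrected score three or more library SD toward inhibition, starting fluorescence score within five deviations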;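 also: score derived from kinetic fluorescence span divided by baseline fluorescence per well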
Kir21 block – inhibitors of mouse Kir2.1 inward-rectifier potassium channel; Inward rectifier potassium channel 2 (Mus musculus), P35561; B-score at 10 µM; HEK293-Kir2.1, FluxOR thallium flux fluorescence; hits give low values; hit rate 0.85% among 310,000;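 active = fluorescence ratio B-score at or below minus 3 SD of library scores, with starting-brightness B-score within 2 SD, cut at about -4.2 in these data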;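 also: channel flux triggered by added potassium and thallium sulfate stimulus; B-score of peak minus minimum fluorescence over baseline after thallium stimulus; more negative B-score means stronger Kir2.1 block with less thallium influx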
TMEM16A act – TMEM16A chloride channel activators or potentiators, primary screen, cell-based, HTS; Anoctamin-1 (Mus musculus), Q8BHY3; HEK293 TMEM16A/YFP-H148Q/I152L, iodide quench fluorescence; hits give low values; B-score at 10 µM; hit rate 0.3% among 340,000;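 active = fluorescence-ratio B-score plate-corrected deviation score at least 3 library SD below zero, with starting fluorescence score within 5 deviations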;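 also: channel opened by trigger with iodide after compound preincubation; score built on the fluorescence ratio of max minus min over baseline; more negative score means more quench and so TMEM16A activation or potentiation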
Rce1 inhib – yeast Rce1p protease inhibitors, primary screen, biochemical, fluorescence, cell-free homogeneous | CAAX prenyl protease 2 (Saccharomyces cerevisiae (strain ATCC 204508 / S288c)), Q03530 | yeast membranes, quenched prenylated peptide cleavage fluorescence | calls only | hit rate 0.27% among 290,000 | AID 2563, 2010;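 active = fall in fluorescence gain of 50% or more versus controls, with final raw signal at or below 3038400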;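 also: plate controls were neutral control wells for no effect and wells lacking membranes for full effect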
The depositor's hits bear a star; i = inactive; . = no result shown; + = active, no number.

SMILES | CHT block | CHT PAM | TMEM16A inh | Kir21 block | TMEM16A act | Rce1 inhib
COc1cc(NC(=S)N2CCN(S(=O)(=O)c3ccc(C)cc3)CC2)cc(OC)c1 | i | i | i | -0.09 | i | i
COc1cccc(NC(=O)c2cc3cccc(OC)c3o/c2=N\O)c1 | -5.3* | i | i | -1.6 | . | i
COc1ccc(CC(=O)Nc2ccc(-c3nnc(-c4ccccc4)o3)cc2)cc1OC | i | i | i | 0.33 | i | i
CCOc1cccc(C(=O)Nc2ccc3oc(Cc4ccc(Cl)cc4)nc3c2)c1 | i | i | 100* | -0.65 | i | i
COc1ccc(C(C(=O)NC2CCCCC2)N(C(=O)c2snc(C(N)=O)c2N)c2ccc(OC)cc2OC)cc1 (stereo not drawn) | i | i | i | 0.06 | i | +
C=CCOC(=O)C1=C(C)N=C2SCCC(=O)N2C1c1ccc(OC(=O)c2ccco2)cc1 (stereo not drawn) | i | i | i | -5* | i | i
O=C(CSc1nncn1-c1ccccc1)Nc1cc(Cl)cc(Cl)c1 | i | i | 25* | -2.2 | i | i
Cc1cc(C)cc(-n2cccc2/C=C2/C(=N)N3C(=NC2=O)SN=C3S(C)(=O)=O)c1 | i | i | 100* | 0.23 | i | i
COc1cc(/C=C2/C(=O)NN(c3cccc(F)c3)C2=O)ccc1OC(=O)c1ccco1 | i | i | i | -9.8* | i | i
COc1cccc(C2CC(c3ccc(Br)cc3)=NN2C(=O)c2ccncc2)c1OC (stereo not drawn) | i | i | i | 0.01 | i | +
COc1ccccc1CC(=O)N1CCCc2cc(C)ccc21 | i | i | i | -7.3* | i | i
CC(=O)Nc1cccc(OCC(=O)NC(C)c2ccc3ccccc3c2)c1 (stereo not drawn) | i | i | i | -6.2* | i | i
O=C(NC(=S)NCC1CCCO1)c1ccc(Br)o1 (stereo not drawn) | i | i | i | 0.61 | i | i
CCOC(=O)N1CCN(Cc2nc3cc(NC(=O)CC(C)C)ccc3n2CC)CC1 | i | i | i | 0.64 | i | i
COc1ccc(S(=O)(=O)Nc2ccccn2)cc1C(=O)Nc1ccccc1 | i | i | i | 0.42 | i | i
CCc1ccccc1NC(=S)N(CCCN(C)C)Cc1cc2cc3c(cc2[nH]c1=O)OCO3 | i | i | i | -0.02 | i | +
COc1ccc(CNC(=O)CCS(=O)(=O)c2ccc3c(c2)CC(C)N3C(=O)C2CC2)cc1 (stereo not drawn) | i | i | i | 3.5 | i | i
Cc1ccccc1C(=O)Nc1ccnn1C1CCN(Cc2cnn(C(C)C)c2)CC1 | i | i | i | 0.35 | i | i
CSc1ccc(CN(C)C(=O)c2cc(S(=O)(=O)NCc3ccccc3)ccc2C)cc1 | i | i | i | 0.76 | i | i
Cc1cc(=O)oc2c(C)c(OCC(=O)c3ccccc3)ccc12 | i | i | i | 0.72 | i | i
CN1CCN(/C=N/c2c(C#N)cnn2C)CC1 | i | i | i | -0.37 | i | i
CCCCOC(=O)Nc1ccccc1C(=O)OC | i | i | i | 0.02 | -13* | i
CCOc1ccc(CCNC(=O)c2ccc(CS(=O)Cc3ccccc3Cl)o2)cc1 (stereo not drawn) | i | i | i | -4.3* | i | i
CC1=NN(S(=O)(=O)c2ccc(Cl)cc2Cl)C(=O)c2ccccc2O1 | i | i | i | -4.8* | i | i
O=C(CSc1nnc(CNC(=O)C23CC4CC(CC(C4)C2)C3)n1-c1ccccc1)Nc1ccccc1 | i | i | i | -2 | i | i
CCOc1ccccc1N1CC(C(=O)NC2CCCCCC2)CC1=O (stereo not drawn) | . | . | . | . | i | .
CCC1Oc2ccccc2N(CC(=O)NC2CCCCC2)C1=O (stereo not drawn) | i | i | i | -2.9 | i | i
